# Source: PubChem BioAssay AID777 (Sanford-Burnham Center for Chemical Genomics, 2007)
# In all, about 96,000 compounds went through this assay and about 19,000 (20%) were called active.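 How the source made its calls: active means blocking of liver enzyme CYP2C9 beyond about 50% at 5 µM (limit read from the data); inactive means the rest.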 These entries were drawn from the full list.
# Biological target: Cytochrome P450 2C9 (Homo sapiens) (UniProt P11712)
# Test: blockers of cytochrome P450 2C9 activity – biochemical, luminescence, ADME assay, primary screen (AID 777)
# Conditions: CYP2C9 Supersomes, luciferin-H conversion, at 5 µM, hits give high values
# Cytochrome P450 2C9 (Homo sapiens), sequence (P11712 whole entry, looked up): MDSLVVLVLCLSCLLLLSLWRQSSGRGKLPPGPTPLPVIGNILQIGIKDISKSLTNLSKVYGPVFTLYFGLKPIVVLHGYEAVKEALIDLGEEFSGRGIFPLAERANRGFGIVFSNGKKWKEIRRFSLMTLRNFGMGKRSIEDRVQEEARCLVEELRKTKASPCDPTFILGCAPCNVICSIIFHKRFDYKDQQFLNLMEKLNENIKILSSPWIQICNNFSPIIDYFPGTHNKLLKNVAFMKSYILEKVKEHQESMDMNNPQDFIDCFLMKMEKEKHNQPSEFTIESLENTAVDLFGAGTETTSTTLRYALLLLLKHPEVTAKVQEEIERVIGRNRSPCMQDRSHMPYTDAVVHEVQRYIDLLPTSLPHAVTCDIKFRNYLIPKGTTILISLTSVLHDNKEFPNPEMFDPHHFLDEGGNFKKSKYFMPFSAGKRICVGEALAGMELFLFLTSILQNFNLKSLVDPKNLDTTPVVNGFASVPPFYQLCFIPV
row,Compound,inhibition
1,Fc1ccccc1CCNc1nnnn1-c1ccccc1,31.4% (inactive)
2,Cc1nn(-c2cc(Cl)ccc2N)c(=O)c2ccccc12,2.2% (inactive)
3,O=S(=O)(N/N=C\c1cccn1-c1ccccc1)c1ccc2ccccc2c1,-71.5% (inactive)
4,Cc1cccc(C(=O)N2CCCN(C(=O)c3cccc(C)c3)CC2)c1,70.4% (active)
5,CC(=O)Nc1cccc(Oc2cc(C#N)c(C#N)cc2N2CCOCC2)c1,61.5% (active)
6,CCOCCOCCC(C(=O)O)P(=O)(c1ccccc1)c1ccccc1 (stereo unspecified),-7.7% (inactive)
7,CC(C)Cc1cc(C(=O)Nc2cc(Br)ccc2O)no1,18.1% (inactive)
8,COc1ccccc1NC(=O)CSc1nnc(-c2ccoc2C)n1CCc1ccccc1,43.7% (inactive)
9,O=C(CSc1nnnn1C1CCCC1)Nc1ccc2c(c1)OCCO2,62.4% (active)
10,Cc1ccc(C(=O)N2CCCCCC2)cc1Br,-23.3% (inactive)
11,Fc1c(F)c(C(F)(F)F)c(F)c(F)c1N1CCN(c2ccc3nnc(C(F)(F)F)n3n2)CC1,5.9% (inactive)
12,CCOc1ccccc1Nc1nnc(SCC(=O)Nc2cc(C)on2)s1,7.4% (inactive)
13,CCc1ccc(CNC(=O)C2CCCN(c3nc4ccccc4o3)C2)cc1 (stereo unspecified),45% (inactive)
14,CCOC(=O)C1=C(CN2CCc3ccccc32)NC(=O)NC1c1ccc(Cl)cc1 (stereo unspecified),4.7% (inactive)
15,COC(=O)c1cccc(NC(=O)CSc2nc(C)cc(=O)[nH]2)c1,42.6% (inactive)
16,Cc1nc2nc3c(cn2n1)C(=O)CC(c1ccccc1)C3 (stereo unspecified),65.6% (active)
17,CCc1ccc(CNC(=O)C2CC(=O)N(CCc3ccc(C)cc3)C2)cc1 (stereo unspecified),54.1% (active)
18,Cc1cnc(NC(=O)C2CCCC2)s1,10.7% (inactive)
19,CCn1c(COc2cccc(OC)c2)nnc1SCC(=O)N1CCOCC1,15.4% (inactive)
20,Cc1ccoc1C(=O)Nc1cccc(Oc2ccccc2)c1,34% (inactive)
21,Cc1csc2ncc(C(=O)N(Cc3ccccc3)c3ccccn3)c(=O)n12,6.4% (inactive)

row,Compound,inhibition
1,CCCN1Cc2cccc(C(=O)NCc3ccccc3)c2C1=O,16.3% (inactive)
2,CCCCNc1nc2c(c(=O)[nH]c(=O)n2C)n1CCOc1ccccc1,23.9% (inactive)
3,CCOC(=O)C1=NNC2(c3ccc(Cl)cc3)C(=O)N(c3cc(C)cc(C)c3)C(=O)C12 (stereo unspecified),64.1% (active)
4,Cn1c(=O)[nH]c(=O)c2c1nc(CN(Cc1ccccc1)Cc1ccccc1)n2CCN1CCOCC1,7.6% (inactive)
5,CC(=O)Oc1ccc(C(C)=O)c2c1OCCO2,-9.3% (inactive)
6,COc1ccc(N2C(=O)C3CCCN3C2c2cccs2)cc1 (stereo unspecified),31.3% (inactive)
7,C=CCn1c2ccccc2c2nnc(SC(CC)C(=O)Nc3nc(C)c(C(=O)OCC)s3)nc21 (stereo unspecified),75% (active)
8,CCS(=O)(=O)c1ccc2c(c1)N(S(=O)(=O)c1ccccc1)CC(C(=O)O)O2 (stereo unspecified),42.8% (inactive)
9,CC1=CC(C)(C)N(C(=O)CSc2nccn2C)c2cc(C)ccc21,61.4% (active)
10,CCOC(=O)Cc1csc(NC(=O)CSc2nc(C)cc(=O)[nH]2)n1,23.2% (inactive)
11,Cc1ccc(S(=O)(=O)c2c(COC(=O)c3cccc(Cl)c3)c(-c3ccccc3)nn2C)cc1,49.8% (inactive)
12,Cc1ccccc1N1CC(c2nc3ccccc3[nH]2)CC1=O (stereo unspecified),29.8% (inactive)
13,c1cnn(-c2cc(N3CCOCC3)ncn2)c1,-3.4% (inactive)
14,O=C(Nc1ccc(Cl)cc1)N1CCc2[nH]c3ccccc3c2C1,14.2% (inactive)
15,CCCCc1nc(NCCN)c(C#N)c2c1CSC(C)(C)C2,53.6% (active)
16,Cc1cccc(NC(=O)C(C)N2C(=O)C3C4CC(C(Br)C4Br)C3C2=O)c1 (stereo unspecified),51.6% (active)
17,O=C(Nc1c(-c2ccccc2)nc2c(Br)cc(Br)cn12)c1ccco1,15.6% (inactive)
18,Cc1cc(OC(=O)c2c(Cl)cccc2Cl)nc(C)n1,2.9% (inactive)
19,CCOc1ccc(N(CC(=O)NC2CCCCCC2)S(=O)(=O)c2c(C)[nH]c(=O)[nH]c2=O)cc1,1.3% (inactive)
20,CC(C)(C)c1nc(NCC2CCCO2)c2nnn(Cc3ccccc3)c2n1 (stereo unspecified),32.7% (inactive)
21,CC(C)NC(=O)C(=O)NCCN1CCN(S(=O)(=O)c2ccc(Cl)cc2)CC1,20.7% (inactive)

row,Compound,inhibition
1,CCOC(=O)N1CCN(C(=O)COc2ccc(Br)cc2)CC1,-4.3% (inactive)
2,Cc1cccc(Cn2c(N3CCN(c4ccccc4)CC3)nc3c2c(=O)n(C)c(=O)n3C)c1,66.1% (active)
3,CCCCn1ccnc1C(=O)c1cccc(S(=O)(=O)N2c3ccccc3CC2C)c1 (stereo unspecified),68.5% (active)
4,CCN1CCN(C(c2cccnc2)c2cc(Cl)c3cccnc3c2O)CC1 (stereo unspecified),29.8% (inactive)
5,C=CCC(NCc1ccco1)c1ccc(OC)cc1 (stereo unspecified),-14.6% (inactive)
6,COc1cc2c(cc1OC)C(c1ccc(C)o1)CC(=O)N2 (stereo unspecified),-9% (inactive)
7,C[N+](C)(C)CCNC(=O)c1c(O)c2c([nH]c1=O)CCCC2,6.6% (inactive)
8,O=c1c2ccccc2nnn1CSc1nnnn1-c1ccccc1,-35.7% (inactive)
9,COc1cc(/C=C(\C#N)c2nc3c(s2)CC(C)CC3)ccc1O (stereo unspecified),-74.5% (inactive)
10,Cc1cccc(C(=O)Nc2nnc(Cc3c[nH]c4ccccc34)s2)c1,-4.3% (inactive)
11,O=C(CCS(=O)(=O)Cc1ccccc1F)NCCCN1CCCCC1,-0.3% (inactive)
12,Cc1cc(C(=O)OCC(=O)NCc2ccco2)c(C)n1-c1ccccc1,42.1% (inactive)
13,COC(=O)c1cc(Cl)c(NC(=O)c2ccco2)cc1OC,-135% (inactive)
14,Cc1ccc(C(c2nnnn2CS(=O)(=O)c2ccc(C)cc2)N2CCC(C)CC2)cc1 (stereo unspecified),-18.8% (inactive)
15,COc1ccc2oc(=O)c(C(=O)N3CCCc4ccccc43)cc2c1,-44.4% (inactive)
16,Cc1cc(C)nc(SCc2nnc(SCC(=O)OC3CCCCC3)o2)n1,7% (inactive)
17,COc1ccc(N2C(=O)CCC(C(=O)N(C)C3CCCCC3)C2c2ccc(OC)c(OC)c2)cc1 (stereo unspecified),10.7% (inactive)
18,Cc1ccc(Cc2cncc(O)c2)cc1S(=O)(=O)O,0.1% (inactive)
19,CCSc1nc(C)nc2c1oc1ccccc12,18.9% (inactive)
